Bioassay records (PubChem)
Rows were chosen to be rich in hits. Some 6.7% of all compounds tested hit in one or more screens of this group.
T cruzi growth = T. cruzi intracellular proliferation inhibitors, primary screen, cell-based, beta-gal Tulahuen parasites, NIH3T3 host, luminescence | T. cruzi beta-gal in NIH3T3, GalScreen luminescence, 90 h | hit rate 5.9% among 77,000 | AID 624255, 2012 | inhibition, % at 8.34 µM;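 active = mean inhibition above about 93%, with at least 55% of replicates each passing it, limit read from the data, passing the limit was not always enough; inconclusive = only one of those two conditions holds; inactive = neither condition holds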
C diff growth = C. difficile growth inhibitors, primary screen, HTS | growth activity, negative = inhibition, % at 16 µg/mL (by protocol) | Clostridium difficile clinical isolate growth, OD600, 24 h; stronger effect = lower value | hit rate 0.25% among 86,000 | AID 1259249, 2017;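 active = mean growth activity at or below -80% and every replicate also at or below -80%; inconclusive = mean at or below -80% but some replicate above -80%; inactive = mean growth activity above -80%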
Pf Dd2 inh = P. falciparum Dd2 growth inhibitors, primary screen, SYBR Green fluorescence, single dose replicates; activity change, % at 10 µM; hit rate 2.3% among 94,000; AID 1159554, 2015; 72 h; stronger effect = lower value; in the data active = activity change below about -80%; inconclusive = no clear call, values can overlap the other calls
Each line names hits and unclear results; the compound was inactive in the other large screens.

C[C@H](CO)N1C[C@H](C)[C@H](CN(C)C)Oc2ncc(-c3cccnc3)cc2C1=O	none
Cc1ccc(-c2ccc3c(c2)O[C@H](CN(C)Cc2cncnc2)[C@H](C)CN([C@H](C)CO)S3(=O)=O)cc1	none (no result: T cruzi growth, C diff growth)
C[C@@H]1CN([C@@H](C)CO)C(=O)c2cc(-c3ccncc3)cnc2O[C@H]1CN(C)C(=O)Cc1cccnc1	T cruzi growth 104.2
C[C@H](CO)N1C[C@H](C)[C@@H](CN(C)S(=O)(=O)c2ccc(Cl)cc2)OCCCC[C@H](C)Oc2ccc(NC(=O)Nc3ccc(F)cc3)cc2C1=O	none
CCCN(C)C[C@H]1OCCCC[C@@H](C)Oc2ccc(NS(=O)(=O)c3cccs3)cc2C(=O)N([C@H](C)CO)C[C@@H]1C	Pf Dd2 inh -86 (no result: T cruzi growth)
C[C@H]1CN([C@@H](C)CO)S(=O)(=O)c2ccc(-c3ccc(C#N)cc3)cc2O[C@H]1CN(C)CC1CC1	Pf Dd2 inh -91
COc1ccc(S(=O)(=O)N(C)C[C@@H]2OCCCC[C@H](C)Oc3ccc(NC(=O)Nc4ccc(C(F)(F)F)cc4)cc3C(=O)N([C@@H](C)CO)C[C@H]2C)cc1	Pf Dd2 inh -86
C[C@@H]1CCCCO[C@H](CN(C)Cc2ccc(C(=O)Nc3ccccc3N)cc2)[C@@H](C)CN([C@H](C)CO)C(=O)c2cc(NS(=O)(=O)c3ccccc3)ccc2O1	Pf Dd2 inh -89 (no result: T cruzi growth)
C[C@@H]1CN([C@H](C)CO)C(=O)c2cc(NC(=O)c3ccccc3)ccc2O[C@@H](C)CCCCO[C@@H]1CN(C)C(=O)C1CCCCC1	Pf Dd2 inh -84
COc1ccc(S(=O)(=O)N(C)C[C@H]2OCCCC[C@H](C)Oc3ccc(NC(=O)Cc4ccccc4)cc3C(=O)N([C@H](C)CO)C[C@H]2C)cc1	Pf Dd2 inh -84
CO[C@H]1CC[C@@H]2CCN(C)C(=O)C[C@@H](c3ccccc3)CN(C)C(=O)c3cccc(C#N)c3OC[C@H]1O2	none (no result: Pf Dd2 inh)
O=C(N[C@@H]1CC[C@@H](CCNS(=O)(=O)c2ccc(F)cc2)O[C@H]1CO)C1CCCC1	none (no result: T cruzi growth)
C[C@H]1CN([C@@H](C)CO)S(=O)(=O)c2ccc(C3=CCCCC3)cc2O[C@H]1CN(C)Cc1cncnc1	none
C/C=C/c1ccc([C@@H]2[C@@H](CO)N(c3nc(CC)cs3)[C@H]2C#N)cc1	none
COc1cccc(C#Cc2ccc3c(c2)O[C@H](CN(C)C(=O)c2ccccn2)[C@H](C)CN([C@@H](C)CO)S3(=O)=O)c1	T cruzi growth 115.8
C[C@@H]1CN([C@H](C)CO)C(=O)c2cc(C3=CCCC3)cnc2O[C@@H]1CN(C)C(=O)c1ccc(F)cc1	none
CC(C)NC(=O)N1[C@@H](C#N)[C@@H](c2ccc(C#CC3CCCCC3)cc2)[C@@H]1CO	none
COc1ccc(-c2ccccc2[C@H]2[C@@H](C#N)N(C(=O)C3CCCC3)[C@H]2CO)cc1	Pf Dd2 inh -98 (no result: T cruzi growth)
CO[C@@H]1CN(C)C(=O)c2ccc(NC(=O)NC(C)C)cc2OC[C@@H](C)N(CCC(F)(F)F)C[C@@H]1C	none (no result: C diff growth)
Cc1ccccc1-c1ccc(C2[C@@H]3CN(Cc4cncnc4)C[C@H]2N3)cc1 (stereo not given in full)	none (no result: T cruzi growth)
C/C=C/c1ccc2c(c1)[C@H]1[C@H](CCN1C(=O)C1CCCC1)[C@@H](CO)N2	Pf Dd2 inh -86 (no result: T cruzi growth)
Cc1ccc(-c2cnc3c(c2)C(=O)N([C@H](C)CO)C[C@@H](C)[C@H](CN(C)Cc2ccccc2F)O3)cc1	none
OC[C@@H]1[C@@H](c2ccc(/C=C/c3ccccc3)cc2)[C@@H]2CN(Cc3cncnc3)CCCCN12	none
N#C[C@@H]1[C@H](c2ccccc2/C=C/c2ccccc2)[C@H](CO)N1S(=O)(=O)c1ccc(F)cc1	Pf Dd2 inh -91 (no result: T cruzi growth)
C[C@H](CO)N1C[C@H](C)[C@H](CN(C)Cc2ccc(C(=O)Nc3ccccc3N)cc2)Oc2ccc(N(C)C)cc2CC1=O	none
COCC(=O)N1CCC2(CC1)CN(Cc1ccccc1Cl)[C@@H](CO)c1[nH]c3cc(OC)ccc3c12	Pf Dd2 inh inconclusive (no result: T cruzi growth)
C[C@@H]1CN([C@H](C)CO)C(=O)c2cc(NS(=O)(=O)c3cccs3)ccc2O[C@@H](C)CCCCO[C@@H]1CN(C)CC1CCCCC1	none
CN1c2ccc(-c3ccccc3F)cc2[C@H]2[C@H](CCN2S(=O)(=O)c2ccccc2F)[C@@H]1CO	none
CN(C)C(=O)c1ccc(-c2ccc3c(c2)[C@@H]2[C@@H](CCN2C(=O)c2ccccn2)[C@@H](CO)N3)cc1	none
Cc1noc(C)c1NC(=O)NCC[C@H]1CC[C@@H](NC(=O)Cc2cccnc2)[C@@H](CO)O1	none
COc1cccc(C#Cc2ccc3c(c2)O[C@@H](CN(C)C(=O)c2ccccn2)[C@H](C)CN([C@H](C)CO)S3(=O)=O)c1	T cruzi growth 119.2
C[C@@H]1CN([C@@H](C)CO)C(=O)c2ccccc2-c2ccccc2CO[C@@H]1CN(C)S(=O)(=O)c1ccc(F)cc1	none (no result: C diff growth)
COc1ccc2c3c([nH]c2c1)[C@@H](CO)N(Cc1ccccc1Cl)CC31CN(C(=O)C2CC2)C1	none (no result: T cruzi growth)
COc1cccc(NC(=O)N(C)C[C@H]2Oc3ncc(/C=C/c4ccccc4)cc3C(=O)N([C@@H](C)CO)C[C@H]2C)c1	none (no result: T cruzi growth)
CCCC(=O)Nc1ccc2c(c1)OC[C@@H](C)N(Cc1ccc(F)cc1)C[C@@H](C)[C@H](OC)CN(C)C2=O	Pf Dd2 inh -87 (no result: T cruzi growth)
CO[C@@H](CN(C)C(=O)c1ccc2c(c1)OCO2)[C@@H](C)CN([C@H](C)CO)S(=O)(=O)c1ccc(F)cc1	none (no result: C diff growth)
Cc1ccc(S(=O)(=O)Nc2ccc3c(c2)CC(=O)N([C@@H](C)CO)C[C@H](C)[C@@H](CN(C)Cc2ccc(C(=O)Nc4ccccc4N)cc2)O3)cc1	Pf Dd2 inh -85 (no result: T cruzi growth)
C[C@H]1CN([C@@H](C)CO)C(=O)c2cc(NS(C)(=O)=O)ccc2O[C@@H]1CN(C)Cc1ccc(Oc2ccccc2)cc1	none
COc1ccc2c3c([nH]c2c1)[C@@H](CO)N(Cc1ccccc1F)CC31CCN(C(=O)C2CC2)CC1	Pf Dd2 inh -85 (no result: T cruzi growth)
C[C@@H]1CN([C@@H](C)CO)C(=O)c2cc(C3=CCCCC3)cnc2O[C@H]1CN(C)C(=O)c1ccncc1	none
C[C@@H]1CN([C@@H](C)CO)C(=O)c2cc(-c3ccc(F)cc3)cnc2O[C@@H]1CN(C)Cc1ccc(F)cc1	none
C[C@H](CO)N1C[C@H](C)[C@H](CN(C)S(=O)(=O)c2cn(C)cn2)Oc2ccc(NC(=O)Cc3ccccc3)cc2C1=O	none (no result: C diff growth)
COc1ccc(S(=O)(=O)N2CC[C@@H]3[C@@H](CO)Nc4ccc(-c5ccc(C#N)cc5)cc4[C@@H]32)cc1	Pf Dd2 inh -81
COc1cccc(NC(=O)N[C@H]2CC[C@@H](CC(=O)Nc3ccc(-c4ccccc4)cc3)O[C@@H]2CO)c1	none (no result: C diff growth)
C[C@H]1CN([C@@H](C)CO)C(=O)c2cc(C#Cc3cccc(F)c3)cnc2O[C@H]1CN(C)C(=O)c1ccccc1F	Pf Dd2 inh -82.3
C[C@@H]1CCCCO[C@@H](CN(C)Cc2ccccc2)[C@H](C)CN([C@@H](C)CO)C(=O)c2cc(NS(=O)(=O)c3cccs3)ccc2O1	none (no result: T cruzi growth, C diff growth)
CC(C)CC#Cc1ccc2c(c1)O[C@H](CN(C)C(=O)c1ccccc1)[C@H](C)CN([C@H](C)CO)S2(=O)=O	none (no result: T cruzi growth)
CCS(=O)(=O)N1CC2(CN(Cc3ccccc3F)[C@@H](CO)c3[nH]c4cc(OC)ccc4c32)C1	Pf Dd2 inh -87 (no result: T cruzi growth)
C[C@H]1CN([C@@H](C)CO)S(=O)(=O)c2ccc(Br)cc2O[C@@H]1CN(C)C(=O)c1cnccn1	none
CCC(=O)N(C)C[C@H]1Oc2cc(-c3ccccc3)ccc2S(=O)(=O)N([C@H](C)CO)C[C@H]1C	none
CCCNC(=O)C[C@@H]1CC[C@H]2[C@@H](COc3ccc(NC(=O)NC(C)C)cc3C(=O)N2C)O1	none
